Source: PubChem BioAssay (NCI)
Compounds without any hit were thinned out: in the full panel of roughly 79,000, 15% have a hit. Active and inactive are the calls of the source. Rule as the data show it: active = growth inhibition above about 70%; inactive = the rest.

Legend:
[1] = NCI Yeast Anticancer Drug Screen. Data for the rad50 strain (AID 155);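 also: 0% = growth of vehicle-only cultures of the same strain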; settings: S. cerevisiae rad50 strain growth inhibition; at 50.0 µM; stronger effect = higher value
Method in brief: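 DNA repair mutant yeast, compound exposure, growth read-out; inhibition is taken relative to vehicle.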

[2] = NCI Yeast Anticancer Drug Screen. Data for the mec2-1 strain (AID 157); settings: S. cerevisiae mec2-1 strain, at 50.0 µM, stronger effect = higher value
Method in brief: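 Cells of the genetically defined mec2-1 yeast strain are incubated with test compound. Inhibition of growth is calculated against vehicle-treated controls.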

[3] = NCI Yeast Anticancer Drug Screen. Data for the sgs1 mgt1 strain (AID 161);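 also: 0% = growth of cultures given vehicle only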; settings: S. cerevisiae sgs1 mgt1 strain, at 50.0 µM, stronger effect = higher value
Method in brief: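 Mutant yeast exposed to compound; growth scored against vehicle-only wells.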

[4] = NCI Yeast Anticancer Drug Screen. Data for the cln2 rad14 strain (AID 165);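 also: 0% = growth equal to vehicle treated cultures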; settings: S. cerevisiae cln2 rad14 strain, at 50.0 µM, stronger effect = higher value
Method in brief: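 The screen exposed genetically defined yeast (cln2 rad14) to test compounds and scored growth inhibition relative to vehicle-treated controls.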

[5] = NCI Yeast Anticancer Drug Screen. Data for the bub3 strain (AID 167); settings: S. cerevisiae bub3 mutant strain, at 50.0 µM, stronger effect = higher value
Method in brief: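 In this screen, a yeast mutant lacking normal mitotic checkpoint function is challenged with compound. Relative growth versus vehicle gives the inhibition value.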

[6] = NCI Yeast Anticancer Drug Screen. Data for the mlh1 rad18 strain (AID 175); settings: S. cerevisiae mlh1 rad18 strain growth inhibition; at 50.0 µM; stronger effect = higher value
Method in brief: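 Compound-treated yeast growth, normalised to vehicle controls. Strain bears defined DNA repair mutations.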

Measured: growth inhibition

CCc1cc(Cc2cc(Cl)c(NC(=O)C(=O)C3NC(=O)NC3=O)c(CC)c2)cc(Cl)c1NC(=O)C(=O)C1NC(=O)NC1=O (centres undefined)
inactive: [1] 6.5% | [2] 5.2% | [3] 4.25% | [4] 15.9% | [5] 2.8% | [6] 8.65%

NCCCn1c2ccccc2c2cnccc21
inactive: [1] 7.2% | [2] 4.15% | [3] 2.15% | [4] -6.65% | [5] 1.05% | [6] -20.2%

CCOP(=O)(CCCCCCP(=O)(OCC)OCC)OCC
inactive: [1] 30.4% | [2] 18.4% | [3] -0.2% | [4] -31.1% | [5] 8.45% | [6] 32.9%

CC(C)CCOC(=O)c1ccccc1OC(=O)Nc1ccc(Cl)cc1[N+](=O)[O-]
inactive: [1] -18.9% | [2] -16.3% | [3] -20.4% | [4] -41.4% | [5] 0.05% | [6] -11.3%

O=C(O)C(CCOc1ccccc1)(CCc1ccccc1)C(=O)O
inactive: [1] 4.1% | [2] -10.8% | [3] 5.7% | [4] -58.5% | [5] -8.1% | [6] -13.4%

CCCCSc1nc2c(=O)n(C)c(=O)n(C)c2n1C
inactive: [1] 2.1% | [2] 1.15% | [3] 10.8% | [4] -5.7% | [5] -12.7% | [6] 6.95%

Cc1cc(N)ccc1N=Nc1ccc(Sc2ccc(N=Nc3c(S(=O)(=O)O)cc4cc(S(=O)(=O)O)c(N=Nc5ccc([N+](=O)[O-])cc5)c(N)c4c3O)cc2)cc1
inactive: [1] -77% | [2] -27.9% | [3] -32.4% | [4] -95.8% | [5] -65.8% | [6] -27.9%

O=C1NC(=O)N2CC(CI)OC2C1c1ccccc1 (centres undefined)
inactive: [1] 0.25% | [2] 12.8% | [3] 10.2% | [4] 6.55% | [5] -6.6% | [6] 11.4%

Cc1ccccc1C1CCCCC1OS(C)(=O)=O (centres undefined)
inactive: [1] -6.3% | [2] -1.35% | [3] -15.2% | [4] -7.6% | [5] 7.1% | [6] -11.1%

Cc1c(CCNC(=O)C(F)(F)F)ccc2c1[nH]c1ccccc12
inactive: [1] -3.3% | [2] 3.05% | [3] 11.8% | [4] -41.4% | [5] -2.4% | [6] -5.95%

O=C1C=CC(=CC=C2C=CN(CCCCCCO)C=C2)C=C1
inactive: [1] 18.4% | [2] 6.05% | [3] 26.2% | [4] 13.8% | [5] 8.65% | [6] 16.1%

C=C(C)[C@@H]1CC[C@]2(C)CC[C@]3(C)[C@H](CC[C@@H]4[C@@]5(C)CC[C@H](OC(=O)c6ccccc6)C(C)(C)[C@@H]5CC[C@]43C)[C@@H]12
inactive: [1] -7.6% | [2] -16.6% | [3] -26.4% | [4] 2.9% | [5] -0.65% | [6] 0%

CCCC1([N+](=O)[O-])CCC(C)(O)C(/C(C)=N\O)C1 (centres undefined)
inactive: [1] 7.05% | [2] -9.5% | [3] 25.5% | [4] -0.15% | [5] 26.1% | [6] 40.2%

Clc1ccccc1/C=C(/c1ccccc1)c1ccccn1
inactive: [1] 37.5% | [2] 12.3% | [3] 23.3% | [4] -8.85% | [5] 29.9% | [6] 15.8%

CCOC(=O)c1c(NCc2ccccc2)n(-c2ccccc2)c(=S)n(-c2ccccc2)c1=O
inactive: [1] 17.1% | [2] -6.8% | [3] 0.6% | [4] 32.1% | [5] 14.8% | [6] 53%

O=C(CCC1CCCC1)Oc1ccccc1C(=O)O
inactive: [1] -1.9% | [2] -9.65% | [3] 7.1% | [4] -42.7% | [5] 9.5% | [6] 3.4%

O=C(O)COc1ccc([N+](=O)[O-])cc1/C=C1/SC(=S)N(c2ccccc2)C1=O
inactive: [1] 14.7% | [2] 10.3% | [3] 18.9% | [4] 2.5% | [5] -1.6% | [6] 11.2%

C[Si](C)(C)CSCCO
inactive: [1] -13.7% | [2] -6.45% | [3] -20.8% | [4] -16.1% | [5] -14.7% | [6] -1.6%

CCOc1ccc(NC(=O)c2ccccc2O)cc1
inactive: [1] 26.9% | [2] 14% | [3] 17.7% | [4] -9.05% | [5] 17.3% | [6] 43.3%

COc1cc2c(cc1OC)C(=O)CC2
inactive: [1] -12.7% | [2] -10.9% | [3] -19.7% | [4] -5.25% | [5] -4.2% | [6] 0.15%

COC(=O)C1=C(C(=O)OC)C2(C(=O)OC)OC1(OC)C(C1(C(=O)OC)C(C(=O)OC)=C1C(=O)OC)=C2C(=O)OC (centres undefined)
inactive: [1] 16% | [2] 14.2% | [3] 8.9% | [4] 16.1% | [5] 1.25% | [6] 9.7%

COC(=O)CC(NC(=O)OCc1ccccc1)C(=O)NCC(=O)NCC(=O)O (centres undefined)
inactive: [1] 15.8% | [2] 12.7% | [3] -5.65% | [4] 14.3% | [5] -4.7% | [6] 2.5%

Cc1ccc(C(=O)Nc2ccc3c(c2)Cc2ccccc2-3)cc1
inactive: [1] -19.3% | [2] -23.6% | [3] -7.45% | [4] -5% | [5] -20.6% | [6] -10.8%

Cc1c(Cl)cccc1NC(=O)Nc1ccccc1F
inactive: [1] 14.2% | [2] 7.65% | [3] 15.2% | [4] 19.2% | [5] 28.4% | [6] 17.4%

O=c1c2ccccc2c(=O)n2n1C1C=CC2C1
inactive: [1] -5% | [2] -7.15% | [3] 1.55% | [4] -6.4% | [5] 4.5% | [6] -4.55%

C[N+](C)([O-])Cc1ccccc1
inactive: [1] -12.9% | [2] -27.4% | [3] -19.4% | [4] -0.8% | [5] -5.2% | [6] -16.9%

COc1ccccc1C(O)(c1ccccc1OC)C1(O)CCN(C)CC1
inactive: [1] -10.8% | [2] -10.9% | [3] -4.8% | [4] -4.45% | [5] -5.3% | [6] -10.4%

Cc1cc(NC(=O)NCCCCCCNC(=O)Nc2cc(C)on2)no1
inactive: [1] 4.95% | [2] 1.2% | [3] 1.7% | [4] -7.75% | [5] 14.6% | [6] 0.35%

O=C1c2cc3ccccc3cc2NC(O)c2cccn21 (centres undefined)
inactive: [1] 9.4% | [2] 4.6% | [3] 1.15% | [4] 27.4% | [5] 13.4% | [6] 13.2%

CC[C@@]1(OC(=O)CN2CCNCC2)C(=O)OCc2c1cc1n(c2=O)Cc2cc3ccccc3nc2-1
active: [2] 70.8%
inactive: [1] 52.1% | [3] 49.1% | [4] 29.6% | [5] 26.1% | [6] 10.1%

CN(C)C(=S)c1cccc2ccccc12
inactive: [1] 5.1% | [2] -10.5% | [3] -1.95% | [4] -31.4% | [5] -27.2% | [6] -8.45%

CC(=O)Nc1ccc(SC#N)c2c(NC(C)=O)cccc12
inactive: [1] 44.6% | [2] 27.5% | [3] 56.5% | [4] 27.6% | [5] 30.4% | [6] 47.7%

O=C(O)/C(=C/c1ccccc1[N+](=O)[O-])c1cccs1
inactive: [1] 27.9% | [2] 2.25% | [3] 22.6% | [4] 21.1% | [5] -11.3% | [6] 8.9%

Cc1cc(Cl)c(Cl)cc1NC(=O)c1ccc(Cl)cc1Cl
inactive: [1] 2.85% | [2] 6.9% | [3] 1.25% | [4] -0.95% | [5] -1.3% | [6] 17.6%

CC(=O)OC(C)C1CCCC1OC(C)=O (centres undefined)
inactive: [1] -3.95% | [2] 9.2% | [3] -9.95% | [4] 5.75% | [5] -15.1% | [6] -22.5%

C=CCCC(=O)OC(C)(C)C
inactive: [1] 16.8% | [2] -15.4% | [3] 21.4% | [4] 7.2% | [5] 6.1% | [6] 1.95%

CCN(CC)CC(O)c1ccc2c(ccc3ccccc32)c1 (centres undefined)
inactive: [1] 12.5% | [2] -5% | [3] 9.2% | [4] -32% | [5] -3.45% | [6] 12%

O=C1NC(c2cccc3c2OCO3)N=C2Oc3ccccc3C=C12 (centres undefined)
inactive: [1] 9.95% | [2] 1.95% | [3] 9.45% | [4] 7.8% | [5] -4.05% | [6] -10.6%

CC(=O)CCC(=O)CCC(C)=O
inactive: [1] -0.05% | [2] 30.4% | [3] 6.05% | [4] -1.85% | [5] 29.1% | [6] -2.7%
